Where “and” joins values, the source holds several entries; their conditions need not be identical. Equal values may be shown once. Among all 5,500 compounds or so, about 2,000 (36%) were called active. Roughly 18% stayed inconclusive and do not appear here. No stated cut-off is given here; in the data, active means normalized growth mostly below about 0.91 (no sharp cut-off); inconclusive means no clear call, values can overlap the other calls; inactive means mostly above about 0.92. Some of the results follow.
Experiment: chemical genetic growth profiling, strain panel (AID 1159580);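 further: tested at 20 µM; growth read once vehicle control cultures reached saturation at 30 °C; 1 = growth at the plate median or of vehicle wells; lower values mean less growth of the strain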
Details: S. cerevisiae deletion strains, growth OD

Measured: normalized growth

C[C@]12CCC3c4ccc(O)cc4CCC3C1CC[C@@H]2OC(=O)CCC1CCCC1 (some centres undefined)
inactive: locus YAL021C, strain ccr4, hits give low values 1.03 | locus YAL026C, strain drs2, hits give low values 0.997 | locus YAL030W, strain snc1, hits give low values 1.01 | locus YBL061C, strain skt5, hits give low values 1 | locus YBR009C, strain hhf1, hits give low values 1 | locus YBR021W, strain FUR4, hits give low values 1.02 | locus YBR023C, strain chs3, hits give low values 1.03 | locus YBR171W, strain sec66, hits give low values 1.02 | locus YBR229C, strain ROT2, hits give low values 0.961 | locus YBR231C, strain swc5, hits give low values 0.98 | locus YBR279W, strain paf1, hits give low values 1 | locus YCL011C, strain gbp2, hits give low values 1.02 | locus YCL016C, strain dcc1, hits give low values 1.03 | locus YCL029C, strain bik1, hits give low values 1 | locus YCL061C, strain MRC1, hits give low values 1.01 | locus YCL069W, strain vba3, hits give low values 1.01 | locus YCR088W, strain abp1, hits give low values 1.01 | locus YDL005C, strain med2, hits give low values 1.01 | locus YDL035C, strain GPR1, hits give low values 0.959 | locus YDL040C, strain nat1, hits give low values 0.997 | locus YDL074C, strain BRE1, hits give low values 0.97 | locus YDL101C, strain DUN1, hits give low values 0.985 | locus YDL185W, strain tfp1, hits give low values 0.975 | locus YDL192W, strain arf1, hits give low values 1 | locus YDR001C, strain nth1, hits give low values 1 | locus YDR069C, strain doa4, hits give low values 0.989 | locus YDR101C, strain arx1, hits give low values 0.959 | locus YDR137W, strain rgp1, hits give low values 1.03 | locus YDR150W, strain NUM1, hits give low values 0.985 | locus YDR159W, strain sac3, hits give low values 0.982 | locus YDR162C, strain NBP2, hits give low values 0.944 | locus YDR195W, strain ref2 1 | locus YDR297W, strain sur2, hits give low values 1.01 | locus YDR318W, strain mcm21, hits give low values 1 | locus YDR334W, strain swr1, hits give low values 1.01 | locus YDR335W, strain msn5, hits give low values 1.02 | locus YDR388W, hits give low values 0.991 | locus YDR392W, strain spt3, hits give low values 0.944 | locus YDR502C, strain sam2, hits give low values 0.994 | locus YEL003W, strain gim4, hits give low values 0.988 | locus YEL037C, strain rad23, hits give low values 0.992 | locus YEL061C, strain CIN8 (second series), hits give low values 1.01 | locus YEL061C, strain CIN8, hits give low values 0.989 | locus YER015W, strain faa2, hits give low values 1 | locus YER016W, strain bim1, hits give low values 1.01 | locus YER110C, hits give low values 1.01 | locus YER111C, strain swi4, hits give low values 1.01 | locus YER155C, strain BEM2 (second series), hits give low values 1.01 | locus YER155C, strain BEM2, hits give low values 1 | locus YER167W, strain BCK2, hits give low values 1.01 | locus YFR010W, strain ubp6, hits give low values 1.01 | locus YGL078C, strain dbp3, hits give low values 0.998 | locus YGL086W, strain mad1, hits give low values 0.994 | locus YGL167C, strain pmr1, hits give low values 1.01 | locus YGL173C, strain kem1, hits give low values 1.02 | locus YGL227W, strain vid30, hits give low values 1.03 | locus YGL240W, strain doc1, hits give low values 1.05 | locus YGL248W, strain PDE1, hits give low values 0.99 | locus YGL253W, strain hxk2, hits give low values 1.01 | locus YGR135W, strain pre9, hits give low values 1.07 | locus YGR229C, strain SMI1, hits give low values 0.982 | locus YGR252W, strain gcn5, hits give low values 1.16 | locus YHR013C, strain ard1, hits give low values 1.03 | locus YHR027C, strain rpn1, hits give low values 0.995 | locus YHR030C, strain SLT2, hits give low values 0.99 and 1.03 | locus YHR079C, strain IRE1 (second series), hits give low values 0.996 | locus YHR079C, strain IRE1, hits give low values 1.04 | locus YHR094C, strain hxt1, hits give low values 0.997 | locus YHR129C, strain ARP1, hits give low values 0.992 | locus YHR142W, strain chs7, hits give low values 1.05 | locus YHR200W, strain rpn10, hits give low values 0.998 | locus YIL066C, strain RNR3, hits give low values 0.977 | locus YIL073C, strain SPO22, hits give low values 0.989 | locus YIL125W, strain kgd1, hits give low values 0.989 | locus YIR030C, strain dcg1, hits give low values 1.01 | locus YJL092W, strain hpr5, hits give low values 1.01 | locus YJL095W, strain BCK1 (second series), hits give low values 1.01 | locus YJL095W, strain BCK1, hits give low values 1.01 | locus YJL115W, strain asf1, hits give low values 1.01 | locus YJL129C, strain trk1, hits give low values 1.03 | locus YJL134W, strain LCB3, hits give low values 0.979 | locus YJL154C, strain vps35, hits give low values 1.01 | locus YJL164C, strain tpk1, hits give low values 0.996 | locus YJL166W, strain qcr8, hits give low values 1.02 | locus YJL168C, strain set2, hits give low values 0.995 | locus YJL187C, strain SWE1 (second series), hits give low values 0.976 | locus YJL187C, strain SWE1, hits give low values 1.01 | locus YJR043C, strain POL32, hits give low values 0.967 | locus YJR066W, strain TOR1, hits give low values 0.929

— PubChem BioAssay AID1159580 (chemical genetic matrix, 2015)
